WRN inhibitor – qHTS for Inhibitors of WRN Helicase; Potency, µM (highest dose often 114 µM), actives largely listed as inhibitors; AID 651768, 2012; Bifunctional 3'-5' exonuclease/ATP-dependent helicase WRN (Homo sapiens), Q14191; WRN helicase unwinding, fluorescent forked duplex, kinetic; 360,000 tested, 0.46% active; further: nearly all actives have a fitted effect of over 55% in size
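Kinetic red-fluorescence monitoring (525/598 nm) tracks WRN helicase activity after 100 nM fluorophore-quencher forked duplex and 2 mM ATP are added to 20 nM enzyme pretreated 15 min at room temperature with compound.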
Pol eta inh – qHTS for Inhibitors of Polymerase Eta; DNA polymerase eta (Homo sapiens), Q9Y253; recombinant Pol eta, fluorescent DNA replication assay; Potency, µM (doses to about 114 µM), hits mostly inhibitors; 390,000 tested, 1.2% active; AID 588591, 2011
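Pol eta (10 nM) was preincubated with compounds for 15 min at room temperature, after which fluorescent replication substrate (50 nM final) was added to start the reaction. Fluorescence was read kinetically at 0 and 10 min.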
PI5P4Ka inh – qHTS for Inhibitors of phosphatidylinositol 5-phosphate 4-kinase (PI5P4K) | PI5P4Kalpha enzyme, ADP-Glo luminescence, 60 min; hits give low values | max response, % | 330,000 tested, 1.2% active | AID 652105, 2013; active means max response of -50% or lower; inconclusive means between -30% and -50%; inactive means -30% or higher; further: value at the top dose of about 77 µM
Target sequence (P48426 whole entry, looked up): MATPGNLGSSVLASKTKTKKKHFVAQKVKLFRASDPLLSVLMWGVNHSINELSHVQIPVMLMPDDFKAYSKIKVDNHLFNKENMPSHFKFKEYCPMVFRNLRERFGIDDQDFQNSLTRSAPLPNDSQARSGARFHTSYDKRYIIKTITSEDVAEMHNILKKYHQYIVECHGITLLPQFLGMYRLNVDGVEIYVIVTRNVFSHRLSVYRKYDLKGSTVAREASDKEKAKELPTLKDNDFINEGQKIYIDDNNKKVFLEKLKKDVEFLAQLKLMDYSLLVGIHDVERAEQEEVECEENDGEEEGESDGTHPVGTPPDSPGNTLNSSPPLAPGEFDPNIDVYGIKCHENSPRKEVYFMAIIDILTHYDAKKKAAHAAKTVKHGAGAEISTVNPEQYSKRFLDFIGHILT
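Quantitative HTS of the MLSMR library against PI5P4Kalpha with substrate. ATP added last at 5 microM final; room temperature, 60 minutes. Remaining ATP depleted, ADP converted and read as luminescence.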
POLI inh – qHTS for Inhibitors of Polymerase Iota. DNA polymerase iota (Homo sapiens), Q9UNA4. Pol iota fluorescent replication assay, 10 min. Potency, µM (highest dose often 115 µM), usual class: inhibitors. 390,000 tested, 1% active
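Pol iota at 10 nM preincubated 15 min with compounds at room temperature; reaction started with fluorescent substrate, 50 nM final. Fluorescence read kinetically at 0 and 10 min; buffer-only wells as negative control.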
Pol kappa inh – qHTS for Inhibitors of Polymerase Kappa; DNA polymerase kappa (Homo sapiens), Q9UBT6; 400,000 tested, 0.53% active; Potency, µM (top dose mostly 107 µM), usual class: inhibitors; purified Pol kappa, fluorescent DNA synthesis assay, 10 min; AID 588579, 2011
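50 nM final substrate added after 15 min RT preincubation of 10 nM Pol kappa with compound; fluorescence read at 0 and 10 min.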
Pol beta inh – qHTS Assay for Inhibitors of DNA Polymerase Beta | P06746 | Pol beta primer extension/strand displacement, fluorescence kinetic | Potency, µM (series often up to 114 µM), most hits filed as inhibitors | 340,000 tested, 1.3% active | AID 485314, 2010
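Preincubation: enzyme (10 nM) with compound, 15 min, RT. Reaction: substrate added to 50 nM final. Reads: 0 and 10 min. Analysis: normalized, Hill fit.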
A number is an active result; – = inactive; ? = inconclusive; · = not tested or not shown; [ ] = another dose, or the depositor's remark. Sampled rows, rich in hits. Any-hit rate of the full collection: about 2.8%. Unless noted, the call rests on the fitted dose curve; in most records, active means well fitted curve in the direction sought with a large enough effect; inconclusive means small, poorly fitted or top-dose-only effect, or another doubt; inactive means no such curve, though single readings can be large; an effect the other way counts as inactive or inconclusive.

SMILES | WRN inhibitor | Pol eta inh | PI5P4Ka inh | POLI inh | Pol kappa inh | Pol beta inh
CC1=NN(C(N)=S)C(=O)C1N=Nc1c(C)cc(C)cc1C (stereo unspecified) | – | – | – | – | – | –
COc1ccc([C@H]2CC(=O)C=C(c3ccc(SC)cc3)C2)cc1 | – | – | – | 89.1µM | – | ·
CCN(CC)CCCNc1nc(-c2ccccc2)nc2ccccc12 | – | – | · | – | – | ?
COc1cccc(C(=O)NC2CC3CCCC(C2)N3CC(=O)Nc2ccc(N(C)C)cc2)c1 (stereo unspecified) | – | – | – | – | – | –
CC(Sc1nc2ccc(C(=O)c3ccccc3)cc2[nH]1)C(=O)O (stereo unspecified) | ? | – | -52 | – | – | –
CC(=O)Nc1ccc(-n2cc3c(c2-c2ccc(C)cc2)c(=O)n(C)c(=O)n3C)cc1 | · | – | · | – | – | –
CCOC(=O)N1CCc2c(sc(NCc3sccc3C)c2C(=O)Nc2ccccc2OCC)C1 | · | – | · | – | – | –
Cc1noc(NS(=O)(=O)c2ccc(NC(=O)Nc3ccc(Cl)c(Cl)c3)cc2)c1C | –[11.6 µM] | 50µM | – | ? | – | ?
O=C(COC(=O)Cc1ccc(Br)cc1)NCc1ccc2c(c1)OCO2 | – | – | – | – | – | ·
CCCCNc1nc(=S)[nH]c2cc(OC)c(OC)cc12 | – | – | – | – | – | 89.1µM
COc1cccc(NC(=O)CSc2nc(C3CC3)nc3ccccc23)c1 | –[11.6 µM] | 40µM | – | ? | – | –
CC(=O)c1cc(O)c2ccccc2c1O | –[11.6 µM] | 89µM | ? | – | – | ?
CN(CCO)c1nc(N)c2c(N)nc3c(c2c1C#N)CC(=O)N3Cc1cccs1 | – | ? | – | – | – | –
CCCCCC(=O)Nc1cccc(C2=NOC3(C2)C[C@H](C(N)=O)N(C(=O)CC#N)C3)c1 (stereo partly specified) | · | · | · | · | · | 39.8µM
COc1ccc(NC(=O)COc2ccc(/C=C/c3cccc[n+]3C)cc2OC)cc1 | –[11.6 µM] | – | – | 45µM | ? | 11µM
N#Cc1c(N)n(-c2ccccc2)c(=O)c2cc([N+](=O)[O-])ccc12 | – | – | – | – | – | –
CCCOc1ccc(C2C(C(=O)c3ccc(C)o3)=C(O)C(=O)N2Cc2ccco2)cc1 (stereo unspecified) | – | – | – | ? | – | 39.8µM
N#Cc1ccsc1NC(=O)COC(=O)c1ccc(Br)o1 | – | ? | ? | 25µM | – | ·
Cc1ccccc1Nc1nn2c(=O)c3ccc(C(=O)NCC(C)c4ccccc4)cc3nc2s1 (stereo unspecified) | · | – | · | – | – | –
Cc1ccc(Cl)c2c1=NC(=O)C=2c1[nH]c(=S)[nH]c1O | – | – | -74.8 | ? | – | –
COc1cc2sc3ccc(C#Cc4ccc(N)cc4)cc3c(=O)c2cc1OC | – | – | – | – | – | ·
C[C@@H]1OC(OC2CC[C@@]3(C)C(CC[C@@]4(C)C3CC=C3C5CC(C)(C)CC[C@]5(C(=O)OC5OCC(O)[C@@H](O)[C@@H]5OC5O[C@@H](C)[C@H](O[C@H]6OC(CO)C(O)C(O)C6O)C(O)C5O)C(O)C[C@@]34C)C2(C)C)C(O)C(O)[C@H]1OC1OCC(O)C(O)[C@H]1O (stereo partly specified) | · | · | · | · | 25µM | ·
CCOc1ccc(NS(=O)(=O)c2ccc3[nH]cc(C(=O)N(CC)CC)c(=O)c3c2)cc1 | – | 20µM | – | ? | – | –
Cc1nc(-c2ccc(C)c(N3CCN(C(=O)Nc4ccc(Br)cc4)CC3)c2)no1 | · | – | · | – | – | –
CCOc1ccccc1NC(=O)c1cc(-c2ccncc2)nc2c(Cl)cccc12 | – | – | – | – | – | 16µM
CC(=O)c1c(C)oc2ccc(NS(=O)(=O)c3ccc(O)c(C(=O)O)c3)cc12 | – | 25.1µM | – | ? | – | ?
CCN(c1ccccc1C)S(=O)(=O)c1nnc(NC(=O)c2ccco2)s1 | –[11.6 µM] | 50.1µM | – | ? | ? | ?
Cc1cc2cc3c(=O)[nH]c(=O)nc-3n(CC(O)C(O)C(O)CO)c2cc1C (stereo unspecified) | – | – | – | – | – | ·
CCCc1nc2c(ccc3ccccc32)cc1CC | – | – | – | – | – | –
Cc1cccn2c(Nc3ccc4c(c3)OCCO4)c(-c3ccc(Br)o3)nc12 | · | – | · | – | – | –

Compound activity (PubChem BioAssay)
